D1 PAM = potentiators of human D1 dopamine receptor; HEK293 TREx D1 cells, calcium flux, dopamine EC20 potentiation; 360,000 compounds, 0.036% hits; P21728; potentiation, % at 10 µM; AID 504651; in the data active means potentiation above about 30%; further: 0% is about no effect
Target sequence (P21728 whole entry, looked up): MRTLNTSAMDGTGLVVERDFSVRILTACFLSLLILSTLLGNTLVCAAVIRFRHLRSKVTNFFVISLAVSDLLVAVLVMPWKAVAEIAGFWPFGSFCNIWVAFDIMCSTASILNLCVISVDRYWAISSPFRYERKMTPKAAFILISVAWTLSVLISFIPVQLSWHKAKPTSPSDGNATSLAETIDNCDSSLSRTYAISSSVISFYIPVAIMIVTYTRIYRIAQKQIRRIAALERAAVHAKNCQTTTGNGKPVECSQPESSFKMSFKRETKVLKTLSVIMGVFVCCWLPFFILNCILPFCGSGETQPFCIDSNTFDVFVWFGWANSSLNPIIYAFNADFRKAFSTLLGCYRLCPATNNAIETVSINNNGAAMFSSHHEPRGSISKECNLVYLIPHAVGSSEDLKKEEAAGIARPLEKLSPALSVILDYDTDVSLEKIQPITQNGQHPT
D1 ag = agonists of human D1 dopamine receptor | P21728 | HEK293 T-REx D1 cells, calcium flux, agonist mode | activation, % at 2 µM | 360,000 compounds, 1% hits | AID 504660; further: 0% is about no effect
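Tetracycline-induced HEK293 TREx D1 cells, force-coupled to calcium signalling, were dye-loaded with a no-wash calcium kit. Compound was pin-added after a 10 s baseline. Fluorescence was read kinetically at 1 cycle/s for 180 s, with calcium rises flagged as agonism.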
TRHR PAM = TRH receptor (human) allosteric enhancement; P34981; TRHR cells, fluo-8 calcium fluorescence, EC20 TRH enhancement; enhancement, % at 2 µM; 360,000 compounds, 0.66% hits; in the data active means enhancement above about 30%; further: 0% is about no effect
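TRHR-expressing cells loaded with fluo-8 calcium dye were read kinetically (ex 480/em 530) during compound addition, then stimulated with an EC20 of TRH (10 nM final). Enhancement of the Gq-mediated intracellular calcium response was scored.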
D1 antag = antagonists of human D1 dopamine receptor. HEK293 TREx D1 cells, calcium flux, dopamine EC80; stronger effect = lower value. activity change, negative = inhibition, % at 10 µM. 360,000 compounds, 3.2% hits. AID 504652; in the data active means activity change below about -30%; further: on the % scale 0 is the no-effect control and ±100 the full control effect
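After overnight tetracycline induction at 30 C, force-coupled D1 HEK293 cells took up a no-wash calcium dye at room temperature. Compounds were added and monitored 180 s, and the response to EC80 dopamine was then recorded.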
TRHR agonist = activates the human TRH receptor | 360,000 compounds, 0.18% hits | TRHR cells, calcium flux fluo-8, FDSS agonist mode | P34981 | activation, % at 2 µM; further: 0% is about no effect
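Fluo-8-loaded TRHR cells; 10 s baseline, compound added, kinetic Ca2+ fluorescence read 1/s, agonist mode.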
* marks the source's active call; other numbers are inactive results. In the library only some 4.6% were active in any assay of this set; here they are far more common. Unless noted, no stated cut-off is given here; in the data, active means activation above about 30%; inactive means the rest.

Results for CN1CCN(C2=CC3=CC(=C(C#N)C#N)CCC3CC2)CC1 (stereo unspecified) ?
D1 PAM: 37.5*; D1 ag: 722.7*; TRHR PAM: 17.2; D1 antag: 13.2; TRHR agonist: 315.0*

What do the screens show for `CC(C)CCNC(=S)Nc1ccc([N+](=O)[O-])cc1`?
D1 PAM: -3.1; D1 ag: 34.3*; TRHR PAM: -10.9; D1 antag: -45.6*; TRHR agonist: 3.2

How did Nc1nonc1-c1nc2ccccc2n1CC(=O)Nc1ccccc1C(=O)O do in these assays?
D1 PAM: 1.0; D1 ag: 0.3; TRHR PAM: 11.3; D1 antag: 8.0; TRHR agonist: 0.9

What do the screens show for `Nc1cc2c3c(cccc3c1)C(=O)N(CCN1CCCC1)C2=O`?
D1 PAM: -0.1; D1 ag: 55.7*; TRHR PAM: 4.6; D1 antag: -4.9; TRHR agonist: 12.3

What do the screens show for `COc1ccccc1OC1OC2COC(c3ccco3)OC2C(O)C1NC(C)=O` (stereo unspecified)?
D1 PAM: 1.3; D1 ag: 2.2; TRHR PAM: 6.9; D1 antag: -2.5; TRHR agonist: 0.4

What do the screens show for `Cc1csc(SCC(=O)NCCc2ccc(Cl)cc2)n1`?
D1 PAM: -2.5; D1 ag: 0.1; TRHR PAM: 4.1; D1 antag: 0.9; TRHR agonist: 0.5

What do the screens show for `CCCN(CCC)CC(O)Cn1cc(/C=C/C(=O)c2cccs2)c2ccccc21` (stereo unspecified)?
D1 PAM: -6.3; D1 ag: 93.8*; TRHR PAM: 8.6; D1 antag: -20.9; TRHR agonist: 8.4

Results for CCOC(=O)C1CCN(C(c2cccc(OC)c2)c2sc3nc(C)nn3c2O)CC1 (stereo unspecified) ?
D1 PAM: -9.4; D1 ag: -0.1; TRHR PAM: 2.6; D1 antag: -30.6*; TRHR agonist: 0.5

What do the screens show for `O=C(CSc1ncnc2c1cnn2-c1ccc(F)cc1)NC1CCCC1`?
D1 PAM: -2.5; D1 ag: 14.6; TRHR PAM: -3.1; D1 antag: -13.4; TRHR agonist: -0.6

Results for O=C(CCN1CCN(c2ccccc2)CC1)N/N=C/c1ccc([N+](=O)[O-])o1 ?
D1 PAM: -7.7; D1 ag: -4.3; TRHR PAM: 3.2; D1 antag: -43.4*; TRHR agonist: 0.4

Results for COc1cc(/C=C2\C(=N)N3N=C(S(C)(=O)=O)SC3=NC2=O)ccc1OC(=O)c1cccs1 ?
D1 PAM: -12.1; D1 ag: 0.4; TRHR PAM: 8.6; D1 antag: 4.0; TRHR agonist: -0.8

Results for COc1ccc(NC(=S)N/N=C/c2ccc(F)c(F)c2)cc1 ?
D1 PAM: -7.7; D1 ag: 1.0; TRHR PAM: 1.8; D1 antag: 2.9; TRHR agonist: 0.4

What do the screens show for `COc1ccc(CCC(=O)NNC(=O)Cn2nc(C)cc2C)cc1`?
D1 PAM: -10.6; D1 ag: 3.9; TRHR PAM: 15.4; D1 antag: -58.0*; TRHR agonist: 0.9

How did CCCCNC(=S)Nc1ccc(Oc2ccccc2)cc1 do in these assays?
D1 PAM: -7.0; D1 ag: 22.5; TRHR PAM: -1.0; D1 antag: -10.7; TRHR agonist: -0.2

Results for COc1ccc(S(=O)(=O)NCCc2csc3nc(-c4cccc(C)c4)nn23)cc1F ?
D1 PAM: -3.9; D1 ag: 20.9; TRHR PAM: 1.8; TRHR agonist: 0.7

How did CCOC(=O)C1=C(C)NC(=O)CC1c1ccccc1 (stereo unspecified) do in these assays?
D1 PAM: 3.2; D1 ag: -0.6; TRHR PAM: 39.9*; D1 antag: -0.2; TRHR agonist: -1.4

Results for CSc1oc(-c2ccc(F)cc2)nc1S(=O)(=O)c1ccc(F)cc1 ?
D1 PAM: -6.8; D1 ag: 1.3; TRHR PAM: 1.8; D1 antag: 7.2; TRHR agonist: -0.2

Results for COc1ccc(-c2nc(/C=C3\C(C)=Nc4ccccc43)c(O)o2)cc1 ?
D1 PAM: -4.8; D1 ag: 33.2*; TRHR PAM: 1.8; D1 antag: -15.2; TRHR agonist: 8.0

How did COc1ccc(C2NC(=O)C(C#N)=C(S)N2c2ccc(C)cc2)cc1OC (stereo unspecified) do in these assays?
D1 PAM: 19.1; D1 ag: 2.3; TRHR PAM: 2.2; D1 antag: -3.9; TRHR agonist: -0.3

Screening data deposited in PubChem BioAssay by National Center for Advancing Translational Sciences (NCATS).
